Holding throughout (parameters): scale not given: direction of the effect not stated beside the values
The target of test [1] is Protein translocase subunit SecA (Escherichia coli (strain K12)) (UniProt P10408). Nature of the test: Assay to Identify E. coli SecA ATPase Inhibitors. The test is classed as functional. Conditions: 30 µM.
Test [2] has as its target T1, Ubiquitin-activating enzyme e1, putative (Leishmania donovani (strain BPK282A1)) (UniProt E9BSI1).
T1 sequence (whole entry): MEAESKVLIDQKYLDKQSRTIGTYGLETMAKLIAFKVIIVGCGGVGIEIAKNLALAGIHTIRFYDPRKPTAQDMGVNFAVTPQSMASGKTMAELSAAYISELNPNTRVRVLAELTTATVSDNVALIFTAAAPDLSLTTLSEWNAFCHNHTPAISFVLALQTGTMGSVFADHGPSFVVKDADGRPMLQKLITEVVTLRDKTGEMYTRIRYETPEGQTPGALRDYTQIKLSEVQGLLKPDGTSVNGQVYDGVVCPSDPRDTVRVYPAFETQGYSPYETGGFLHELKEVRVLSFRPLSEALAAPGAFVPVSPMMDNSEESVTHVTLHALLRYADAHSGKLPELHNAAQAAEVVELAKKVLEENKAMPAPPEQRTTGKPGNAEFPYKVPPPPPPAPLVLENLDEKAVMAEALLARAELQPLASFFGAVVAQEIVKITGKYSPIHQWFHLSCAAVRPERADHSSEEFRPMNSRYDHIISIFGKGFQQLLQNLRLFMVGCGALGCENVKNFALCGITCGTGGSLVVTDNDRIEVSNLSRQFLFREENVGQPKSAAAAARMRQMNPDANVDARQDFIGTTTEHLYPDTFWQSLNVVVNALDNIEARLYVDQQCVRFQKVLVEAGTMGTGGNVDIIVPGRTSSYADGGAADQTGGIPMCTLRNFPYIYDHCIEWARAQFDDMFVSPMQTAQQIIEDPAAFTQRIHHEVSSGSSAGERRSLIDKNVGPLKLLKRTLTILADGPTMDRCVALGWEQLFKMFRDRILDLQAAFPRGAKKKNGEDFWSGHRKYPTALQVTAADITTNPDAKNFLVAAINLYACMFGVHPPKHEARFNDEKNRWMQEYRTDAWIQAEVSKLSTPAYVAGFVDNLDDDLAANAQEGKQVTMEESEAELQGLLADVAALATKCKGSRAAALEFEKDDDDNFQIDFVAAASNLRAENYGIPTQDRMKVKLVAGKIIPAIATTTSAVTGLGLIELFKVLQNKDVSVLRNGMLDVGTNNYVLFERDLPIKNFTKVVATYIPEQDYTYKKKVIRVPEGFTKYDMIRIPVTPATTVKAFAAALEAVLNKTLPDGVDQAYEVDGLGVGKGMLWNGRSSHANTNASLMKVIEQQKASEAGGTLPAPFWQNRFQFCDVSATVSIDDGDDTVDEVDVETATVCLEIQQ
Nature of the test: Leishmania donovani Ubiquitin Activating Enzyme (LdE1). Conditions: 30 µM. The test is classed as functional.

Test [3] has as its target AMP-activated protein kinase, AMPK (Homo sapiens) (UniProt P54646+O43741+P54619+Q9UGJ0+Q9Y478+Q13131+Q9UGI9). Description: AMP-dependent Kinase enzyme assay. An in vitro enzyme assay that detects ADP turnover that is directly proportional to AMPK activity. This uses naive AMPK that is activated during the assay with MK-8722. The test is classed as functional. Conditions: 30 µM.

Test [4] deals with Sialic acid-binding Ig-like lectin 9 (Homo sapiens) (UniProt Q9Y336). Nature of the test: Hs-Siglec9 ALPHAscreen SOP 20170721. To be noted: 10 µM.
Sequence of Sialic acid-binding Ig-like lectin 9 (Homo sapiens) (Q9Y336 whole entry): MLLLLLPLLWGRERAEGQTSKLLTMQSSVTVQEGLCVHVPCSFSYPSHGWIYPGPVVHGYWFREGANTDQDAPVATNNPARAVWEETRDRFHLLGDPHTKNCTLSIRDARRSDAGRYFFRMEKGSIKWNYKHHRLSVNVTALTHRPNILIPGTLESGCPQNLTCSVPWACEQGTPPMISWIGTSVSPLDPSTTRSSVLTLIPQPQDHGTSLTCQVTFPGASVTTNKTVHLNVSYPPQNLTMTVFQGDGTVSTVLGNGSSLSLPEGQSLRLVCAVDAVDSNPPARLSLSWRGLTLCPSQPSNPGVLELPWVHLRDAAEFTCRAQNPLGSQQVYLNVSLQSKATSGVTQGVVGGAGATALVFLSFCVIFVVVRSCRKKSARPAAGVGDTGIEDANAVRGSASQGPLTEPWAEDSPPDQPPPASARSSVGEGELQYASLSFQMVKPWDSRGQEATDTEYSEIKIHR
The test system of another test is Trypanosoma cruzi. Description: Trypanosoma cruzi phosphomannomutase and mannose-1-phosphate guanylyltransferase assay. The test is classed as functional. Conditions: 10 µM.
For test [5], the target named is T2, Arginase-2, mitochondrial (Homo sapiens) (UniProt P78540).
T2 sequence (whole entry): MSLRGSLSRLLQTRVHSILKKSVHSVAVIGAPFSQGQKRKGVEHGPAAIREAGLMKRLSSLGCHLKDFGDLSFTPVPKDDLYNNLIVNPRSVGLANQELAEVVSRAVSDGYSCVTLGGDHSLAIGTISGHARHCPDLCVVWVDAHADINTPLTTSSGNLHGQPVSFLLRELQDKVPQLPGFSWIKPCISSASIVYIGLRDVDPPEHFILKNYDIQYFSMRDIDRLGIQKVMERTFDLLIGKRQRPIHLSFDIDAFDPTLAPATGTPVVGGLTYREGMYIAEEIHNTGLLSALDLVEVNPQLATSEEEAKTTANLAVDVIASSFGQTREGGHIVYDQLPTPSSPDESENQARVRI
Description: in vitro enzyme assay to detect the production of urea directly proportional to the activity of Arginase II. Also: in the data most compounds retested in dose-response had high values. The test is classed as functional. Conditions: 33.3 µM.

Test [6] concerns the target T3, Proteasome subunit beta (Trypanosoma cruzi) (UniProt O96673).
T3 sequence (whole entry): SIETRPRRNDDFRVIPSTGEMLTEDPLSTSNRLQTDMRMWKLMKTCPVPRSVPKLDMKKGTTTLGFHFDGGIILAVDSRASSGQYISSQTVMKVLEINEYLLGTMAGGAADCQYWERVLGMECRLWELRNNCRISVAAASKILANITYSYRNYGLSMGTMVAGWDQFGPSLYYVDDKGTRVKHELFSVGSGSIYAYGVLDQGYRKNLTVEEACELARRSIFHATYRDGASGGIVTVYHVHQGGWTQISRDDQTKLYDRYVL
Description: Trypanosoma cruzi proteasome chymotrypsin-like activity (TcProtChymo) assay. Also: in the data most compounds retested in dose-response had high values. The test is classed as functional. Conditions: 9.37 µM.

The species entered for a further test is Homo sapiens. Description: To identify inhibition of the IFN signalling (Jak-Stat) pathway via expression of an eGFP reporter gene under the control of an IFN-stimulated response element (ISRE) containing MxA promoter. The test is classed as functional. Conditions: 30 µM.
Test [7] addresses T4, Tyrosyl-tRNA synthetase, putative (Trypanosoma cruzi (strain CL Brener)) (UniProt Q4DSP6).
T4 sequence (whole entry): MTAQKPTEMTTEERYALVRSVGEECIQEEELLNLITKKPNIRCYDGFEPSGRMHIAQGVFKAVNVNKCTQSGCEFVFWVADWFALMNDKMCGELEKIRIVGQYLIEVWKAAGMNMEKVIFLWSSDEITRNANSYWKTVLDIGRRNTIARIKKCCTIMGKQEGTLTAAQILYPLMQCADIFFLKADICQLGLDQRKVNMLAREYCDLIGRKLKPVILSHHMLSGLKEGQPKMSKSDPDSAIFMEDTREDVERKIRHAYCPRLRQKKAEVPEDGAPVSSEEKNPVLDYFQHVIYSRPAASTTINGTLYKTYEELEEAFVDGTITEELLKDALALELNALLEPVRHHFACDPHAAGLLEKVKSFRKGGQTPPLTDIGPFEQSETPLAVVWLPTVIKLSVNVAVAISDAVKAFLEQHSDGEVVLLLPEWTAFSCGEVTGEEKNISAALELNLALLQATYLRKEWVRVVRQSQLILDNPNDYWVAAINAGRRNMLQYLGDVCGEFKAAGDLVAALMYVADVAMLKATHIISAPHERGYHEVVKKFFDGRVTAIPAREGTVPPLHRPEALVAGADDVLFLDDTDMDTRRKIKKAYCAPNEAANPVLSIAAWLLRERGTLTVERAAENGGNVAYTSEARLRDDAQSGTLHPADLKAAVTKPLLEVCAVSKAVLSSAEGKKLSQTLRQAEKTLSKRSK
Nature of the test: Trypanosoma cruzi tyrosyl tRNA synthetase (TcYRS) _High Tyrosine SOP. Also: in the data most compounds retested in dose-response had high values. To be noted: 30 µM. The test is classed as functional.

The target in test [8] is T4, Tyrosyl-tRNA synthetase, putative (Trypanosoma cruzi (strain CL Brener)). Description: Trypanosoma cruzi tyrosyl tRNA synthetase (TcYRS) SOP. Conditions: 30 µM. The test is classed as functional.
Test [9] concerns the target Chromo domain-containing protein 1 (Saccharomyces cerevisiae (strain ATCC 204508 / S288c) (Baker's yeast)) (UniProt P32657). Nature of the test: ScCHD-1 Enzyme Inhibition Assay. Also: in the data most compounds retested in dose-response had high values. The test is classed as functional. Conditions: 30 µM.

Results on ten compounds are retold here after ChEMBL document CHEMBL3988442, “University of Dundee, Small-Polar-MMV Screening Library” (2021).

The structures appear in SMILES notation. For some assays here: Potency and affinity values are given separately.

Sequence of Chromo domain-containing protein 1 (Saccharomyces cerevisiae (strain ATCC 204508 / S288c) (Baker's yeast)) (P32657 whole entry, the tested form may be a part): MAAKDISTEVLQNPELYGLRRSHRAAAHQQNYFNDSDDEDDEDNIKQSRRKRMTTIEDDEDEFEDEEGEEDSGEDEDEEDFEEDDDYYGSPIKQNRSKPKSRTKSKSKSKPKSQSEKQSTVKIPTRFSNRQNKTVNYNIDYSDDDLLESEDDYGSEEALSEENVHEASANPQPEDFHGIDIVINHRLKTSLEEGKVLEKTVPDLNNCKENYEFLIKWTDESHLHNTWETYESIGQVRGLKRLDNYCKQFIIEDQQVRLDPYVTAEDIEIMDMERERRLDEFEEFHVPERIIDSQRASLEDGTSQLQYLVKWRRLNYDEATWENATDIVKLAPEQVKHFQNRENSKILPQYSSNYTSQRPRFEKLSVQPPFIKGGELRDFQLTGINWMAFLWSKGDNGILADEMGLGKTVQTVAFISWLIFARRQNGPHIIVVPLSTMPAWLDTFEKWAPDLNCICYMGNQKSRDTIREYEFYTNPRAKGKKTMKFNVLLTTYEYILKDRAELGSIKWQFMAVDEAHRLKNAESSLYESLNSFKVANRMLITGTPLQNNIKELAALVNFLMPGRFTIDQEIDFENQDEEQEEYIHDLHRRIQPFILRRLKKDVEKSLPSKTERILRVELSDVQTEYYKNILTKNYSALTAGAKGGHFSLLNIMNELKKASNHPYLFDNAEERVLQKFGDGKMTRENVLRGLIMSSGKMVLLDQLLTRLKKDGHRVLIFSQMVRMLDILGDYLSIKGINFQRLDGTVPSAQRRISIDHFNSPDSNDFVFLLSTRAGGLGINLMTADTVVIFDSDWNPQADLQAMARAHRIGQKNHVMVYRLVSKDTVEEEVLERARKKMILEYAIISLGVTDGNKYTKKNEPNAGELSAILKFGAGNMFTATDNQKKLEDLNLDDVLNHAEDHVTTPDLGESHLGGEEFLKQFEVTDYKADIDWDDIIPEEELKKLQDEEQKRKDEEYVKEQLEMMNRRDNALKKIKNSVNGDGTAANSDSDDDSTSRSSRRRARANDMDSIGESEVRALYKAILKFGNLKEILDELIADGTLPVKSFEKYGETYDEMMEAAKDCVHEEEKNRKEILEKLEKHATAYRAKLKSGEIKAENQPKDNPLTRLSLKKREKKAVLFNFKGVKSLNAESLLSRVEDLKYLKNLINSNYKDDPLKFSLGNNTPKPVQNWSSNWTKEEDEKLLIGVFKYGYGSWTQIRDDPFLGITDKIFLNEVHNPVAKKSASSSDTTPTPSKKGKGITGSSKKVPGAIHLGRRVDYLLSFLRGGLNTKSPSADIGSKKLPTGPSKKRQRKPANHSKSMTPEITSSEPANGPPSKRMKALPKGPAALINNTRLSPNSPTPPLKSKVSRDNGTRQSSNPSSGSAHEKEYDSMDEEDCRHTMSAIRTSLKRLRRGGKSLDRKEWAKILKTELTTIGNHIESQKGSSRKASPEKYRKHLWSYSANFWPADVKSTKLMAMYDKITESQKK
Sequence of Protein translocase subunit SecA (Escherichia coli (strain K12)) (P10408 whole entry): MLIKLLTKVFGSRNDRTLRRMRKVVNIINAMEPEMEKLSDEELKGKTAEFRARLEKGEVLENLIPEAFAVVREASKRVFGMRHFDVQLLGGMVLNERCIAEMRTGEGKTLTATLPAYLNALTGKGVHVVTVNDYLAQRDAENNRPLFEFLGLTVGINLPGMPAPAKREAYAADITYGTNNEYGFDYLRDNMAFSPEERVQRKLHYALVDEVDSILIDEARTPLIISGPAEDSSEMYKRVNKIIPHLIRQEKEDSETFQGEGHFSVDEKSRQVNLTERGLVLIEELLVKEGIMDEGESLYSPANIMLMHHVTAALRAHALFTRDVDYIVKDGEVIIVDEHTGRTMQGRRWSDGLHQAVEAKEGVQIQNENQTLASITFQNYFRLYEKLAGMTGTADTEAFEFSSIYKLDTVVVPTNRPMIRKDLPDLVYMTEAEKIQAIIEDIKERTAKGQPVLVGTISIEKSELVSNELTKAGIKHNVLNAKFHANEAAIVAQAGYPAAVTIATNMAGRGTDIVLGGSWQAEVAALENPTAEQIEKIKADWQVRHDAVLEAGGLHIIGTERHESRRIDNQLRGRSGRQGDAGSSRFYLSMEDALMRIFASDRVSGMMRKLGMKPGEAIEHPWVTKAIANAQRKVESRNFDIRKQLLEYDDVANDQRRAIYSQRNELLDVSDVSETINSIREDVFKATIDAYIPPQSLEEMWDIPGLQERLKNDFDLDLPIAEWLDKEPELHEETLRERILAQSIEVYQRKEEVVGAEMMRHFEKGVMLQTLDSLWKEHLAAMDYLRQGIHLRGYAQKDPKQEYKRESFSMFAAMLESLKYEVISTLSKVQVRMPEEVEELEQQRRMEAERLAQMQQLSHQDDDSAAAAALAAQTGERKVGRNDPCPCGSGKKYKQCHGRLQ

Regarding `Cc1cnn(CC2CCCN2CCc2nc3ccccc3c(=O)[nH]2)c1` (stereo not given), the Percent Effect in [1] was -3.81%; in test [2], 10.1%; in test [3] it was -7.83%; in test [4] it was 11.2%; in the test with Trypanosoma cruzi, 6.89%; in test [5], 4.56%. The Percent Effect in test [6] was -1.06%; in the test filed under Homo sapiens, 15.8%; in [7], 3.45%; in [8], 16.5%; in test [9], -5.27%.
Consider `Cc1cc(C)n(CC2CN(CC(=O)Nc3c(C)n[nH]c3C)CCO2)n1` (stereo not given), for which the Percent Effect was -3.28% in test [1]; 15.6% in test [2]; 2.77% in [3]; 0.0825% in test [4]; -8.61% with Trypanosoma cruzi; 0% in [5]. In addition, the Percent Effect is 10.5% in test [6]; 24.1% in the test filed under Homo sapiens; 6.8% in [7]; 12.2% in test [8]; -3.32% in test [9].
As to `Cc1nn(C)c2cn(C(C)C(=O)NCc3cccnc3)nc12` (stereo not given), the Percent Effect is -2.07% in test [1]; 14.7% in test [2]; -8.7% in [3]; 5.87% in [4]; 1.77% in the test on Trypanosoma cruzi; -6.16% in [5]. Also, the Percent Effect in test [6] was 17.9%; in the test filed under Homo sapiens, 20.4%; in test [7], -4.23%; in test [8] it was 10.3%; in test [9], -9.99%.
As to `Cc1nc(C)n(CC2CN(Cc3cccc(C#N)c3)CCO2)n1` (stereo not given), the Percent Effect in [1] was -0.461%; in test [2], 13.5%; in test [3], -1.52%; in test [4] it was 2.34%; in the test on Trypanosoma cruzi, 2.74%; in [5] it was 0.802%. Moreover, the Percent Effect is 14.6% in [6]; 0.861% in the test listed under Homo sapiens; -10.3% in test [7]; 18.5% in [8]; -3.18% in [9].
With `CCCS(=O)(=O)N1CCC2(CC1)CN(c1ccccn1)CCO2`, the Percent Effect was -4.44% in test [1]; 4% in [2]; -4.84% in [3]; -5.06% in [4]; -11% with Trypanosoma cruzi; -11.8% in test [5]. Further, the Percent Effect in test [6] is 11.8%; in the test filed under Homo sapiens, -5.14%; in [7] it was 0%; in test [8], -2.56%; in test [9], -7.42%.
With `CCC(CNC(=O)c1ccc(Br)o1)N1CCc2ccccc2C1` (stereo not given), the Percent Effect in [1] was -2.45%; in [2] it was -2.7%; in [3] it was -0.754%; in test [4], 2.18%; with Trypanosoma cruzi, 2.51%; in test [5] it was -2.38%. Further, the Percent Effect was 10.9% in [6]; 11.9% in the test listed under Homo sapiens; 0.529% in test [7]; -4.88% in [8]; -2.21% in test [9].
Turning to `CCc1nc(C2CCCN2C(=O)CCc2cccs2)no1` (stereo not given), the Percent Effect in [1] was -3.51%; in test [2] it was -2.7%; in test [3], -4.68%; in test [4] it was 4.58%; with Trypanosoma cruzi it was -3.81%; in [5], 1.29%. Also, the Percent Effect is -4.49% in test [6]; 3.17% in the test filed under Homo sapiens; -0.99% in test [7]; -8.54% in [8]; -2.06% in [9].
`CCc1nnc2n1CCN(CC(=O)Nc1cc(C(C)(C)C)nn1C)C2`: the Percent Effect is -1.62% in [1]; 5.26% in test [2]; 1.91% in test [3]; 0.565% in test [4]; -3.38% with Trypanosoma cruzi; 4.6% in test [5]. Besides, the Percent Effect was found to be 2.17% in test [6]; 2.83% in the test listed under Homo sapiens; 3.43% in [7]; 9.76% in test [8]; 2.88% in [9].
As for `COCC1CN(C(=O)c2ccoc2C)Cc2nccn2C1` (stereo not given), the Percent Effect in [1] was -6.75%; in [2], 0%; in test [3], 10.2%; in test [4], -5.59%; in the test on Trypanosoma cruzi it was -6.3%; in test [5] it was 0.233%. The Percent Effect was 2.03% in test [6]; 12.3% in the test filed under Homo sapiens; -3.19% in [7]; 1.28% in test [8]; -4.85% in test [9].
For the compound `Cn1cc(CN2CC[C@H](O)[C@@H]2Cc2ccncc2)cn1`, the Percent Effect in [1] was -8.41%; in test [2] it was 5.41%; in [3], -33.1%; in test [4] it was -9.45%; in the test with Trypanosoma cruzi, -0.293%; in test [5], -0.955%. The Percent Effect in test [6] was 1.66%; in the test listed under Homo sapiens, 26.4%; in test [7], -1.08%; in test [8] it was -2.56%; in test [9], 3.16%.
